Assay results: PubChem BioAssay
The source made the active and inactive calls.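 Rule for the calls, unless noted: active = NADPH fluorescence slope more negative than the mean of all samples by about 3 SD, 99.7% confidence; inactive = the rest.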

Columns and labels:
[1] = inhibitors of TNFa-induced NFkB p65 translocation, primary screen, imaging, HUVEC, MLSMR starter and 10KST1 sets (AID 438;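 active = inhibition above 20% together with a positive visual image hit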;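 note: compound added about 3h40 before a 20 min TNFalpha stimulation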;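 for inhibition: signal is the nuclear over cytoplasmic p65 intensity ratio per well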); details: HUVEC TNFa-induced p65 nuclear translocation; cell count: measured here: nuclei count (cytotoxicity indicator), at 2.08 µM; inhibition: at 2 µM, stronger effect = higher value, 0% TNFa-plus-vehicle, 100% no-TNFa wells
[2] = reduction of polyQ htt aggregates in cells – imaging, exon1htt(103Q)mCFP cells, high-content imaging, primary screen (AID 483;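 active = visual image review flags a hit and inhibition of aggregation exceeds 20%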;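 note: compound exposure lasted 3 days before fixation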;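 for nuclei count: percent of the per-plate median nuclei count of sample wells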); details: exon1htt(103Q)mCFP cell line, aggregate imaging, at 2 µM; inhibition of aggregation: stronger effect = higher value; nuclei count: measured here: cell count, toxicity
[3] = endothelial E-selectin expression blockers – imaging, HUVEC, immunofluorescence, MLSMR starter and 10KST1 sets, primary screen (AID 487;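 active = visually confirmed hit in the image check and inhibition above 20%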;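 for inhibition: signal is fraction of cell area covered by stained E-selectin grains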;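 for nuclei count: 100% = median nuclei count of all wells on the same plate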); details: HUVEC TNFalpha-induced E-selectin immunofluorescence imaging, at 2 µM; inhibition: stronger effect = higher value; nuclei count: measured here: cell number, toxicity
[4] = target: Voltage-gated potassium channel subunit beta-2 (Rattus norvegicus) (UniProt P62483); experiment: inhibitors of rat Kvbeta2 reductase activity – biochemical, NADPH fluorescence, primary screen (AID 622;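 active = fluorescence slope higher than the sample average by over 3 SD, cut at about -0.22 in these data, passing the limit was not always enough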;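 note: slope of raw intensity against log time taken from 70 to 1610 s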); details: recombinant KvBeta, 4-cyanobenzaldehyde reduction, at 10 µM, stronger effect = higher value
[5] = target: Voltage-gated potassium channel subunit beta-2 (Rattus norvegicus) (UniProt P62483); experiment: enhancers of rat Kvbeta2 NADPH turnover – biochemical, NADPH fluorescence, primary screen (AID 623); details: Recombinant KvBeta, NADPH fluorescence decrease slope, 10 min; at 10 µM; stronger effect = lower value;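 note: fluorescence intensity change per second fitted from 20 to 320 s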
[6] = target: Alpha-2C adrenergic receptor (Homo sapiens) (UniProt P18825); experiment: compounds altering alpha2C-coupled GIRK flux – cell-based, HEK293 alpha2C/GIRK1/2, thallium flux, primary screen (AID 624;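 active = fluorescence slope after compound addition differing from the mean of all screened samples at 99.7% confidence, in either direction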;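 note: slope of fluorescence ratio to pre-addition baseline per second over 15 to 24 s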); details: thallium flux BTC fluorescence, at 10 µM, actives lie on both sides
[7] = blockers of RIG-like receptor reporter activation – cell-based, Sendai virus stimulus, luciferase, 10K MLSCN set, TLR/RLR signaling modifier project, primary screen (AID 602276;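 active = inhibition at or above 50% at 10 µM; inactive = inhibition below 50%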;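 note: firefly luciferase from ISG56 promoter only with Renilla not read in this screen; 0% = Sendai virus plus DMSO and 100% = medium plus DMSO without virus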); details: HEK293 RL24 IRF3 luciferase reporter, at 10 µM, stronger effect = higher value
[8] = TLR3 IRF3 reporter activation blockers – cell-based, poly I:C stimulus, luciferase, 10K MLSCN set, primary screen (AID 602277;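 active = inhibition of the reporter signal at or above 50%; inactive = inhibition below 50%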); details: HEK293-TLR3 RL24 IRF3 luciferase reporter, at 10 µM, stronger effect = higher value

Chain of Alpha-2C adrenergic receptor (Homo sapiens) (P18825 whole entry, looked up): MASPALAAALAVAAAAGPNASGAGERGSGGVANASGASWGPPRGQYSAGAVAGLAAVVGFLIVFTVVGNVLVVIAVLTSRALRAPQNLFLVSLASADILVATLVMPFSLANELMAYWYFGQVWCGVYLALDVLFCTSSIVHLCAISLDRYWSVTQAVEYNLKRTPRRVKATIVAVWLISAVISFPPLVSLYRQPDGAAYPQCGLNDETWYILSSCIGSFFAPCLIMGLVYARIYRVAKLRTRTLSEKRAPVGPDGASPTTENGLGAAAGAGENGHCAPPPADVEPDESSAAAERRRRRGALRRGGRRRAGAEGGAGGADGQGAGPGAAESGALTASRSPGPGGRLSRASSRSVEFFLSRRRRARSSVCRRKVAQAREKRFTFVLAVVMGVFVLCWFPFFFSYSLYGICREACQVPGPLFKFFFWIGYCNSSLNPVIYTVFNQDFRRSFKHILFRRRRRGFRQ
Chain of Voltage-gated potassium channel subunit beta-2 (Rattus norvegicus) (P62483 whole entry, looked up): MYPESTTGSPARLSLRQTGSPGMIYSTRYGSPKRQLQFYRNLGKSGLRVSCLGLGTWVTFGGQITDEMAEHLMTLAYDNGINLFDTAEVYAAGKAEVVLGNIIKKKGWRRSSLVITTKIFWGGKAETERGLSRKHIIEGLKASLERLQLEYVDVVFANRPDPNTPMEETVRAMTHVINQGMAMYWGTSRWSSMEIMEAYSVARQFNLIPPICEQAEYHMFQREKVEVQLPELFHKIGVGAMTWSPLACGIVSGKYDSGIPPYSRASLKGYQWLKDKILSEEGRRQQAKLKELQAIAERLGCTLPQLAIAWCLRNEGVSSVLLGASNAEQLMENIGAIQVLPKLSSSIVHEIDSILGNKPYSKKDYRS

| Structure (SMILES) | cell count [1] | inhibition [1] | inhibition of aggregation [2] | nuclei count [2] [%] | inhibition [3] | nuclei count [3] [%] | fluorescence slope [4] | NADPH fluorescence slope [5] | slope [6] | inhibition [7] | inhibition [8] |
| --- | --- | --- | --- | --- | --- | --- | --- | --- | --- | --- | --- |
| C=C(C)c1cccc(C(C)(C)NC(=O)NCC2CCCO2)c1 (stereo not given) | 496 | 2.3% (inactive) | -23% (inactive) | 108 | -31.1% (inactive) | 113 | -0.362 (inactive) | -5.6e-05 (inactive) | 0.0056 (inactive) | 7.08% (inactive) | 9.27% (inactive) |
| Cc1cc(N2CCN(c3ccccn3)CC2)n2nc(C)nc2n1 | 435 | 3.5% (inactive) | -16.4% (inactive) | 105 | -4.2% (inactive) | 111 | -0.376 (inactive) | -3.3e-05 (inactive) | 0.00609 (inactive) | 12.8% (inactive) | -7.58% (inactive) |
| COc1ccccc1OCCCCNCCO | 493 | 9.1% (inactive) | -4.6% (inactive) | 103 | -80.3% (inactive) | 130 | -0.434 (inactive) | -3.7e-05 (inactive) | 0.00597 (inactive) | 1.66% (inactive) | 25.1% (inactive) |
| Oc1ccc2ccccc2c1CN1CCN(c2ccccc2F)CC1 | 564 | 2.2% (inactive) | 7.8% (inactive) | 107 | 9.5% (inactive) | 111 | -0.574 (inactive) | -3.4e-05 (inactive) | 0.00592 (inactive) | 9.17% (inactive) | 26.6% (inactive) |
| CN(c1ccccc1C(=O)N1CCN(c2cccc(Cl)c2)CC1)S(C)(=O)=O | 313 | -1.9% (inactive) | 3.7% (inactive) | 101 | 18.2% (inactive) | 120 | -0.432 (inactive) | -2.5e-05 (inactive) | 0.0047 (inactive) | 6.88% (inactive) | 8.69% (inactive) |
| O=C(Nc1cnn(Cc2ccc(Cl)cc2Cl)c1)c1noc2c1CCCC2 | 510 | -7.6% (inactive) | 33.3% (active) | 57.6 | -22.8% (inactive) | 99.5 | -0.569 (inactive) | -2.6e-05 (inactive) | 0.00522 (inactive) | -3.18% (inactive) | -25.5% (inactive) |
| COc1ccc(N2CCN(C(=O)COc3ccc4ccccc4c3)CC2)cc1 | 737 | 7.3% (inactive) | 7.5% (inactive) | 93.8 | -29.6% (inactive) | 111 | -0.468 (inactive) | -5.8e-05 (inactive) | 0.00617 (inactive) | 4.32% (inactive) | 10.9% (inactive) |
| CC(C)n1c(CN2CCN(C)CC2)nc2c1c(=O)n(C)c(=O)n2C | 600 | -5.3% (inactive) | 0.5% (inactive) | 103 | -24.8% (inactive) | 118 | -0.488 (inactive) | -4.5e-05 (inactive) | 0.00573 (inactive) | 22.2% (inactive) | 22.9% (inactive) |
| CCOc1ccc(N2CC(C(=O)Nc3ccccc3OC)CC2=O)cc1 (stereo not given) | 663 | -3.4% (inactive) | -8.5% (inactive) | 89 | -21.8% (inactive) | 126 | -0.404 (inactive) | 2.8e-05 (inactive) | 0.00536 (inactive) | 5.76% (inactive) | -2.71% (inactive) |
| CCCCCn1c(CN2CCN(c3cccc(Cl)c3)CC2)nc2c1c(=O)n(C)c(=O)n2C | 775 | 0.9% (inactive) | -13% (inactive) | 109 | -32.5% (inactive) | 113 | -0.371 (inactive) | -6e-05 (inactive) | 0.00648 (inactive) | -3% (inactive) | -10.4% (inactive) |
